Screening results as filed in PubChem BioAssay.
Sampled rows, rich in hits. Any-hit rate of the full collection: about 2.8%.
bovine MsrA act = activators of bovine methionine sulfoxide reductase A; purified bovine MsrA, absorbance read-out; activation, % at 10.6 µM; 0.3% of 360,000 active; AID 602163; in the data active means activation above about 7.5%;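 further: 0% = vehicle and 100% = reference activator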
proKLK7 act = activates the human kallikrein-7 zymogen | activation, % at 7 µM | 0.9% of 370,000 active | P49862 | purified proKLK7, EDANS-DABCYL substrate fluorescence; 100% is mature enzyme control, 0% vehicle;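 active means activation above the mean of all tested compounds plus 3 SD, computed per campaign excluding outliers beyond control limits, cut at about 13% in these data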
Target sequence (P49862 whole entry, looked up): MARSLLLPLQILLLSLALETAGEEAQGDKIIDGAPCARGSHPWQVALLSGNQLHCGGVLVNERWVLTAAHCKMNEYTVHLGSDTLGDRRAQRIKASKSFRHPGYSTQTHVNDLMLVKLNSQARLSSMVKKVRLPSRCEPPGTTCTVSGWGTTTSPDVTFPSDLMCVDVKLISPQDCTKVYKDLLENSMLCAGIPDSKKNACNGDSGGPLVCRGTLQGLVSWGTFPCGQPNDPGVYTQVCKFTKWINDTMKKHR
SMARCA2 activ = SMARCA2 function activation, primary screen; MG213 cells, MMTV-luciferase reporter, dexamethasone, overnight; activation, % at 9.1 µM; 1% of 370,000 active; in the data active means activation above about 7.8%;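 further: 0% = vehicle wells and 100% = reference activator wells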
MsrA inhibitor = inhibitors of bovine MsrA | purified bovine MsrA, absorbance read-out | inhibition, % at 15.5 µM | 0.75% of 360,000 active;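 further: 0% = vehicle wells with enzyme and 100% = reference inhibitor wells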
MsrA conf = bovine MsrA inhibition, confirmed; shares compounds with MsrA inhibitor; purified bovine MsrA, absorbance read-out; inhibition, % at 15.5 µM; 41% of 2,300 active; AID 651822;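 further: coupled to thioredoxin reductase with NADPH and selenocystamine and DMSO as substrate; 0% = vehicle only and 100% = full effect of reference inhibitor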
SMARCA2 act conf = confirmation of SMARCA2 (BRM) function activators; activation, % at 9.1 µM; AID 652260; MG213 cells, MMTV-luciferase with dexamethasone, luminescence, overnight; MG213 cells expressing E1A, Rb sequestered; DMSO wells 0%, reference activator 100%; shares compounds with SMARCA2 activ; 30% of 3,500 active;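 active means activation above its plate's cutoff, the mean activation of tested wells plus 3 SD, cut at about 7.9% in these data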
GAL4-VP16 Luc = GAL4-VP16 reporter activation counter-screen; activation, % at 9.1 µM; shares compounds with SMARCA2 activ; 41% of 3,500 active; AID 686939; HEK293 GAL4-VP16 pG5luc reporter, luciferase luminescence; scaled: DMSO wells 0%, SAHA wells 100%;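 active means activation above the solvent-only control well mean plus 3 SD, averaged across control plates, cut at about 5.2% in these data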
proKLK7 act conf = proKLK7 activation, confirmation | shares compounds with proKLK7 act | purified proKLK7, EDANS-DABCYL substrate fluorescence; scaled: vehicle 0, mature enzyme 100 | activation, % at 7 µM | 68% of 3,200 active | AID 686949;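 active means activation, as change over the incubation, above the mean of all tested compounds plus 3 SD, cut at about 13% in these data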
EDANS-DABCYL int = counter-screen for kallikrein-7 activators: EDANS-DABCYL optical interference; shares compounds with proKLK7 act; EDANS-DABCYL substrate fluorescence interference, no enzyme, 4 h; solvent 0%, active enzyme control 100%; activation, % at 7 µM; 80% of 3,200 active;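 active means activation above the all-compound mean plus 3 SD, ignoring values outside control-based bounds, cut at about 4.8% in these data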;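 further: value is the 4 h activation minus the activation read at time zero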
Starred values were filed as active, the others as inactive; / = no result shown. Unless noted, no stated cut-off is given here; in the data, active means inhibition above about 4.5%; inactive means the rest.

SMILES | bovine MsrA act | proKLK7 act | SMARCA2 activ | MsrA inhibitor | MsrA conf | SMARCA2 act conf | GAL4-VP16 Luc | others
COc1ccccc1C(=O)N/C(=C/c1ccc(Br)cc1)C(=O)N1CCOCC1 | 0 | 1 | -1 | 0 | / | / | /
Fc1ccccc1-c1nc(-c2ccc(Cl)cc2)no1 | -6 | 0 | 8.0* | -1 | / | 13* | 9.7*
Cc1[nH]c2ccccc2c1/C=N/NC(=O)c1ccc(N)cc1 | -5 | 1 | 9.3* | 5.5* | 4.7* | 3 | 0
O=c1[nH]cnc2c1ccn2C1OC(CO)C(O)C1O (configuration not stated) | -1 | 0 | -1 | 0 | / | / | /
COc1ccc2oc(=O)c(-c3nnc(NCc4ccco4)s3)cc2c1 | -13 | 35* | 15* | 2 | / | 15* | 6.5* | proKLK7 act conf=-78;EDANS-DABCYL int=-81
Nc1ccn([C@@H]2O[C@H](CNCc3ccc(-c4cc(C(F)(F)F)ccc4Cl)o3)[C@@H](O)[C@H]2O)c(=O)n1 | -8 | -1 | -3 | 1 | / | / | /
COCCn1c(=NC(=O)c2ccc(S(=O)(=O)N3CCc4ccccc4C3)cc2)sc2cc(S(N)(=O)=O)ccc21 | -9 | 305* | -3 | 5.9* | 4 | / | / | proKLK7 act conf=63*;EDANS-DABCYL int=80*
CSc1ccc(/C=C/C(=O)OCC(=O)NC2CC2)cc1 | -4 | 21* | 0 | 5.0* | 3 | / | / | proKLK7 act conf=23*;EDANS-DABCYL int=25*
Cc1ccc(OCC(=O)N/N=C/c2cccn2C)cc1 | 0 | 1 | 1 | 2 | / | / | /
Nc1ccc(Nc2ccc([N+](=O)[O-])cc2[N+](=O)[O-])cc1 | -2 | 0 | 0 | 4 | / | / | /
O=C(OCc1cn(Cc2ccc(C(F)(F)F)cc2)nn1)N1CCOCC1 | / | 0 | -4 | / | / | / | /
COc1ccccc1NS(=O)(=O)c1cccc(C(=O)N/N=C/c2cn(-c3ccccc3)nc2-c2ccccc2)c1 | -6 | 18* | -2 | 6.1* | 4 | / | / | proKLK7 act conf=-50;EDANS-DABCYL int=-56
O=C(N/N=C/c1ccccn1)c1ccccc1 | -1 | 0 | 4 | 1 | / | / | /
COc1cccc(C(=O)N/N=C/C(Br)=C/c2ccccc2)c1 | -4 | 0 | 12* | 2 | / | 5 | 3
CC(CCN1CCC(C(O)(c2ccccc2)c2ccccc2)CC1)Oc1cc(F)cc(F)c1 (configuration not stated) | / | 0 | -6 | / | / | / | /
COc1ccc2cc3cc(C(=O)NCc4cccnc4)oc3nc2c1 | -6 | 45* | 1 | 5.6* | 4 | / | / | proKLK7 act conf=54*;EDANS-DABCYL int=53*
CSc1ccc(/C=C/C(=O)OCC(=O)NC(C)C)cc1 | -7 | 22* | -1 | 5.5* | 3 | / | / | proKLK7 act conf=17*;EDANS-DABCYL int=18*
O=C(O)c1cc(N2CCCCC2)nc2ccccc12 | -13 | 2 | 0 | 1 | / | / | /
Cc1ccc(Nc2ncc3c(n2)CC(C)CC3=O)c(C)c1 (configuration not stated) | -4 | 1 | 8.2* | 1 | / | 8.3* | 4
N#C/C(=C/c1ccco1)c1nc2ccccc2s1 | -4 | 0 | 18* | 1 | / | 9.3* | 14*
C[C@H](O)[C@@H]1C(=O)N2CCc3c([nH]c4c(-c5ccccc5)cccc34)[C@@H]2C[C@@H]1N(C)C(=S)Nc1ccc(C#N)cc1 | / | -4 | -1 | 0 | / | / | /
CCOc1ccccc1NC(=O)COC(=O)COc1cccc2c1OC(C)(C)C2 | -1 | 0 | -1 | 0 | / | / | /
O=C1NC(=O)/C(=C\c2ccc(OCc3cccc(C(=O)O)c3)c(Cl)c2)N1 | -4 | 0 | 9.0* | 5.3* | 4 | 7 | 8.4*
Cc1cccc(NC(=O)/C=C/c2cccs2)n1 | -1 | 0 | 12* | 5.0* | 3 | 8.2* | 7.9*
O=C(/C=C/Nc1ccc(F)c(Cl)c1)c1ccccc1 | -2 | 1 | 9.3* | -1 | / | 7 | 13*
SMILES | bovine MsrA act | proKLK7 act | SMARCA2 activ | MsrA inhibitor | MsrA conf | SMARCA2 act conf | GAL4-VP16 Luc | others
Cc1ccc(C(=O)N/N=c2\oc3ccccc3cc2C(N)=O)cc1 | -4 | -1 | -2 | 2 | / | / | /
Cc1cccc[n+]1CCCCCCCCCC[n+]1ccccc1C | -3 | 0 | -5 | 1 | / | / | /
Cc1ccc(/C(O)=C2/C(=O)C(=O)N(c3ccccn3)C2c2ccc(F)cc2)cc1 (configuration not stated) | -2 | 2 | 3 | 1 | / | / | /
C=CCNc1nc(N)c([N+](=O)[O-])c(NCc2ccccc2)n1 | -4 | / | / | / | / | / | /
Cc1ccc(C(=O)NNC(=O)Cc2cccs2)cc1 | -2 | -1 | 9.1* | 0 | / | 3 | 2
COc1ccc(OC)c(/C=C2\Oc3cc(OCC(=O)N4CC(O)C[C@H]4C(=O)O)ccc3C2=O)c1 (some centres not stated) | -5 | 0 | 1 | 4 | / | / | /
C/C(=N/NC(=O)Nc1ccccc1)c1ccc(C)cc1 | -3 | 0 | 8.7* | 0 | / | 3 | 0
CS(=O)(=O)Nc1ccc(-c2cccc3nccn23)cc1 | -1 | -41 | 0 | 0 | / | / | /
Brc1ccc(-c2cn3ccccc3n2)cc1 | -1 | 0 | 15* | 0 | / | 3 | 11*
N#Cc1nc(-c2cccs2)oc1N1CCOCC1 | -4 | 15* | -3 | 5.1* | 2 | / | / | proKLK7 act conf=40*;EDANS-DABCYL int=49*
Cc1cccc(NC(=O)Nc2nc3ncccn3c2-c2ccc(F)cc2)c1 | / | 12 | -2 | / | / | / | /
CCCc1cnc(Nc2nc(C(N)Cc3ccc(OC)cc3)cs2)nc1 (configuration not stated) | -9 | 0 | 0 | -1 | / | / | /
Cn1ncc(Cl)c1C(=O)Nc1ccc2c(c1)OCO2 | -5 | 0 | 1 | 0 | / | / | /
CCOc1cc(/C=N/NC(=O)C(=O)N/N=C/c2ccc(O)c(OCC)c2)ccc1O | -4 | 16* | -2 | 5.5* | 4 | / | / | proKLK7 act conf=-21;EDANS-DABCYL int=-8
CC1(C)CC(N2CCOCC2)=CC(=[N+]2CCOCC2)C1 | -9 | -1 | 2 | 10* | 5.5* | / | /
CCOC(=O)C(C)c1c(C)[nH]c(=S)[nH]c1=O (configuration not stated) | -2 | 0 | 0 | 1 | / | / | /
COc1cc(/C=C/c2nc3ccccc3c(=O)[nH]2)ccc1O | -3 | 17* | 9.0* | 7.0* | 4 | 13* | 12* | proKLK7 act conf=-1;EDANS-DABCYL int=3
Cc1ccccc1-c1c(C)oc2cc(O)ccc2c1=O | -6 | 58* | 0 | 4.9* | 2 | / | / | proKLK7 act conf=71*;EDANS-DABCYL int=74*
Cc1cc(-c2nc3ccccc3s2)ccc1N | -3 | 41* | 0 | 4.7* | 3 | / | / | proKLK7 act conf=-14;EDANS-DABCYL int=-15
Cc1cc(OCc2nc3ccccc3s2)ccc1N | -4 | -1 | 4 | 2 | / | / | /
